The record followed here is PubChem BioAssay (Tox21).

Records with an inconclusive call do not appear. Activity calls are given as the source filed them. Calls follow the shape of the dose curve; as a rule, active = well fitted cell-killing curve with a large enough effect in the repeat runs; inconclusive = weak or mixed curves, or effect the other way; inactive = no such curve, though single readings can be large or run the other way.
% is scaled to controls: 0 for no effect and ±100 for the full control effect.

A short description of this assay: qHTS assay to identify small molecule antagonists of the glucocorticoid receptor (GR) signaling pathway - cell viability counter screen (AID 720693). Also: nearly all actives have a fitted effect of over 55% in size. Particulars: GR-bla HeLa viability, CellTiter-Glo luminescence, 18 h, with 5 nM dexamethasone present; series mostly up to 58.5 µM; viability change, negative = cytotoxic: at the top concentration. An excerpt:
National Center for Advancing Translational Sciences [NCATS]
NIH Chemical Genomics Center [NCGC]
U.S. Environmental Protection Agency [EPA]
National Institutes of Environmental Health Sciences [NIEHS]
National Toxicology Program [NTP]
U.S. Food and Drug Administration [FDA]
The Glucocorticoid receptor (GR) is one of the members of the nuclear receptor family of ligand-dependent transcription factors. GR plays a critical role in carbohydrate, protein and lipid metabolisms and programmed cell death. CellSensor GR-bla HeLa cell line (Invitrogen) contains a beta-lactamase reporter gene under the control of the glucocorticoid response element stably integrated into HeLa cells, a cervical cancer cell line that expresses glucocorticoid receptor. The activation of the reporter gene under culture conditions can be detected by fluorescence intensity. This cell line has been used to screen the Tox21 10K compound library and to identify the compounds that inhibit the GR signaling. The cytotoxicity of the Tox21 compound library against the GR-bla HeLa cell line was tested in parallel by measuring the cell viability using CellTiter-Glo assay in the same wells.
Tox21 Assay Protocol Summary:
The GR-bla HeLa cells were dispensed at 1500 cells/5 ul/well in 1536-well black wall/clear bottom plates using a Multidrop Combi (ThermoFisher Scientific, Waltham, MA) dispenser. After the assay plates were incubated at a 37 C/5% CO2 incubator for 4 hours, 23 nL of compounds dissolved in DMSO, positive controls or DMSO only was transferred to the assay plate by a pintool station (Kalypsys, San Diego, CA), followed by addition of 1 uL of dexamethasone (5 nM, final concentration in the well). The plates were incubated at 37 C for 18 hours. After 1 uL of LiveBLAzerTM B/G FRET substrate was added using a Flying Reagent Dispenser (Aurora Discovery, San Diego, CA), the plates were incubated at room temperature (RT) for 2 hours, and fluorescence intensity was measured by an Envision plate reader (PerkinElmer, Shelton, CT). After measurement of bla assay, 3 ul CellTiter-Glo (Promega, Madison, WI) was added to measure the cytotoxicity and the plates were then incubated at RT for 30 min. The luminescence was measured using a ViewLux (Perkin Elmer) plate reader.
For the compound `Cc1cccc([N+](=O)[O-])c1`, the result was inactive.

As to `O=[N+]([O-])c1ccc([As](=O)(O)O)cc1`, the call was inactive. Turning to `CON(C)C(=O)Nc1ccc(Cl)c(Cl)c1`, the call was inactive. Turning to `C=CCO`, the result was inactive. On the same count and under the same terms, next, `CCOP(=S)(OCC)SCCSCC`: “inactive”. In the case of `Nc1ccc(Oc2ccc(N)cc2)cc1`, the outcome was inactive. Still for that read-out and setting: next, `COCCl`: “inactive”. Consider `Cc1ccc([N+](=O)[O-])cc1C`, for which the “viability change, negative = cytotoxic” value is 18.1% (inactive).

`NCC(O)c1ccc(O)cc1` (stereo not given): the call was inactive. Regarding `CCCN(CCC)c1c([N+](=O)[O-])cc(C(F)(F)F)cc1[N+](=O)[O-]`, the call was inactive. For the compound `Nc1ccc(Br)cc1`, the call was inactive. Regarding `CNC(=O)Oc1ccccc1OC(C)C`, the compound was called inactive.

For `CCOC(=O)c1ccccc1C(=O)OCC`, the result was inactive. Same read-out and setting: next, `c1ccc2c(c1)Oc1ccccc1O2`: “inactive”; `O=S(=O)(c1ccc(Cl)cc1)c1cc(Cl)c(Cl)cc1Cl`: “inactive”.

For `Clc1cccc(Cl)c1Cl`, the call was inactive. Same read-out and setting: next, `Clc1ccc(Cl)cc1`: “inactive”.

As to `CC(Br)C(=O)O` (stereo not given), the “viability change, negative = cytotoxic” value is 8.04% (inactive). Take `CN1C(=O)CN=C(c2ccccc2)c2cc(Cl)ccc21`: the outcome was inactive. Take `O=c1n(Cl)c(=O)n(Cl)c(=O)n1Cl`: the compound was called inactive. On the same count and under the same terms, next, `COP(N)(=O)SC` (stereo not given): “inactive”; `CCN(CC)CCO`: “inactive”; `c1ccc(-c2ccccc2)cc1`: “inactive”.

Turning to `CCCC1COC(Cn2cncn2)(c2ccc(Cl)cc2Cl)O1` (stereo not given), the outcome was inactive.

`CN(C)N=O`: the compound was called inactive.

For `CC(C#N)CCC#N` (stereo not given), the result was inactive.

Consider `C[C@]12CC[C@H]3[C@@H](CC[C@@]45O[C@@H]4C(O)=C(C#N)C[C@]35C)[C@@H]1CC[C@@H]2O`, for which the result was inactive.

For `COC(=O)NS(=O)(=O)c1ccc(N)cc1`, the compound was classed as inactive. As to `Cn1cc(-c2ccccc2)c(=O)c(-c2cccc(C(F)(F)F)c2)c1`, the outcome was inactive. On the same count and under the same terms, next, `CC(NC(C)(C)C)C(=O)c1cccc(Cl)c1` (stereo not given): “inactive”; `CC(C)NC(=O)N1CC(=O)N(c2cc(Cl)cc(Cl)c2)C1=O`: “inactive”; `CCC[N+](=O)[O-]`: “inactive”. Take `CCCCCCCCCl`: the call was inactive.

As to `O=C(O)c1ccccn1`, the outcome was inactive. As for `CN(C)[C@@H]1C(=O)C(C(N)=O)=C(O)[C@@]2(O)C(=O)C3=C(O)c4c(O)cccc4[C@@](C)(O)[C@H]3C[C@@H]12`, the compound was classed as inactive. On to `CC(C)(C)C(O)(CCc1ccc(Cl)cc1)Cn1cncn1` (stereo not given), for which the result was inactive.

For `C=C(C)CCl`, the compound was classed as inactive. On the same count and under the same terms, next, `O=c1[nH]c(=O)[nH]c(=O)[nH]1`: “inactive”; `O=NN1CCCC1`: “inactive”; `CCOP(=S)(OCC)Oc1cnc2ccccc2n1`: “inactive”.
